Some test systems named below: BT-549 breast; MDA-MB-435 melanoma; SW-620 colon; MCF7 breast; HCT-116 colon; HCC-2998 colon; KM12 colon.
Holding throughout (assay): NCI-60 one-dose screen, 48 h (100 = growth as untreated, 0 = no growth, -100 = all killed)
Conditions in all cases: 10 µM

Compounds without any hit were thinned out: in the full panel of roughly 83,000, 20% have a hit.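 Testing used 96-well plates and a 48-hour single-concentration exposure. Example: -40 means 40% of the starting cells died.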 Unmarked numbers belong to inactive results. The source made the active and inactive calls. How the source made its calls: active means growth percent below 10; inactive means the rest.

Regarding `O=C1Nc2ccccc2C1=NC1CCCCC1`, the growth was 96.1% in the test with BT-549 breast; 106% in the test with MDA-MB-435 melanoma; 105% with SW-620 colon; 98% in the test on MCF7 breast; 105% in the test on HCT-116 colon; 107% in the test with HCC-2998 colon. The growth with KM12 colon was 95.9%.

Take `Cc1ccc(S(=O)(=O)OCCN(CCOS(=O)(=O)c2ccc(C)cc2)c2c[nH]c(=O)[nH]c2=O)cc1`: the growth in the test with BT-549 breast is 112%; with MDA-MB-435 melanoma, 103%; in the test on SW-620 colon, 110%; in the test with MCF7 breast it was 99.2%; in the test with HCT-116 colon, 108%; in the test on HCC-2998 colon, 128%. The growth in the test with KM12 colon was 116%.

For the molecule `O=C(Nc1nc2ccccc2s1)Nc1ccc([N+](=O)[O-])cc1Cl`, the growth in the test on BT-549 breast is 16.2%; with MDA-MB-435 melanoma, 40.4%; in the test on SW-620 colon it was 95.6%; in the test on MCF7 breast it was 74.3%; in the test with HCT-116 colon it was 18.7%; with HCC-2998 colon it was 76.1%. Further, the growth in the test with KM12 colon was -32.4% (active).

As for `COc1cc(/C=N/NC(=O)c2ccccc2Nc2ccnc(C(F)(F)F)c2)ccc1O`, the growth was 116% with BT-549 breast; 106% in the test on MDA-MB-435 melanoma; 104% in the test with SW-620 colon; 86.8% in the test on MCF7 breast; 102% with HCT-116 colon; 123% in the test with HCC-2998 colon. Besides, the growth in the test with KM12 colon was 114%.

As to `O=C(C[P+](c1ccccc1)(c1ccccc1)c1ccccc1)C[P+](c1ccccc1)(c1ccccc1)c1ccccc1`, the growth is -89.2% (active) in the test with BT-549 breast; -80.6% (active) in the test on MDA-MB-435 melanoma; -71.9% (active) with SW-620 colon; -69.8% (active) with MCF7 breast; -93.3% (active) in the test on HCT-116 colon; -83.9% (active) in the test on HCC-2998 colon. For the same molecule, the growth with KM12 colon is -75.5% (active).

As to `CCn1cc(C(=O)O)c(=O)c2cnc(N3CCCC3)nc21`, the growth in the test on BT-549 breast is 104%; in the test with MDA-MB-435 melanoma, 94.2%; with SW-620 colon, 106%; in the test with MCF7 breast it was 103%; with HCT-116 colon, 96.9%; in the test on HCC-2998 colon it was 107%. In addition, the growth with KM12 colon was 108%.

With `O=S(=O)(NCCCNc1nccc(-c2c(-c3ccc(F)cc3)nc3sccn23)n1)c1ccc(F)cc1`, the growth with BT-549 breast was 52.8%; with MDA-MB-435 melanoma, 20.6%; in the test on SW-620 colon, 47.1%; in the test on MCF7 breast, 32.8%; with HCT-116 colon, 28.9%; with HCC-2998 colon, 37.6%. In addition, the growth with KM12 colon is 27.8%.

With `CCN(CC)CCCC(C)Nc1ccc2ccc(Cl)cc2n1` (stereo not given), the growth is 96.2% in the test on BT-549 breast; 109% with MDA-MB-435 melanoma; 97.9% with SW-620 colon; 99.6% with MCF7 breast; 92.2% in the test with HCT-116 colon; 92.8% in the test on HCC-2998 colon. In the test with KM12 colon, the growth is 104%.

Turning to `O=C(CCCCC[P+](c1ccccc1)(c1ccccc1)c1ccccc1)NC(COC(=O)C(Cl)Cl)(COC(=O)C(Cl)Cl)COC(=O)C(Cl)Cl`, the growth was 94.9% in the test on BT-549 breast; 102% with MDA-MB-435 melanoma; 107% in the test with SW-620 colon; 95.2% with MCF7 breast; 100% in the test on HCT-116 colon; 109% in the test with HCC-2998 colon. The growth in the test with KM12 colon is 107%.

For the molecule `COc1ccccc1CNCCCN1C(=O)c2ccc3c4c(ccc(c24)C1=O)C(=O)N(CCCN)C3=O`, the growth is -43.4% (active) in the test with BT-549 breast; -88.3% (active) in the test on MDA-MB-435 melanoma; -69.8% (active) with SW-620 colon; -29.4% (active) in the test with MCF7 breast; -4.19% (active) with HCT-116 colon; -56.8% (active) with HCC-2998 colon. Moreover, in the test on KM12 colon, the growth is 4.38% (active).

On to `Cc1cc(C)c(NC(=O)c2sc3nc4c(cc3c2N)C(=O)CCC4)c(C)c1`, for which the growth with BT-549 breast is 56.7%; with MDA-MB-435 melanoma, -34.4% (active); with SW-620 colon, 15.6%; in the test with MCF7 breast it was 16.8%; in the test with HCT-116 colon it was 23.1%; in the test with HCC-2998 colon, 30.9%. Also, the growth with KM12 colon is 27.3%.

Consider `COc1ccc2c(c1)O/C(=C\c1ccc([N+](=O)[O-])o1)C2=O`, for which the growth with BT-549 breast was -50% (active); in the test with MDA-MB-435 melanoma, -72.5% (active); with SW-620 colon, -53.8% (active); with MCF7 breast, 2.06% (active); with HCT-116 colon it was -39% (active); in the test with HCC-2998 colon, -26.8% (active). For the same molecule, the growth in the test with KM12 colon was -11.5% (active).

With `CCN(CC)CCC(=O)Nc1cccc2c1C(=O)c1c(c(O)c3ccccc3c1O)C2=O`, the growth was 68.8% in the test with BT-549 breast; 91.6% with MDA-MB-435 melanoma; 43.8% in the test on SW-620 colon; 30.3% with MCF7 breast; 44.9% in the test on HCT-116 colon; 80.9% in the test with HCC-2998 colon. The growth with KM12 colon is 56.9%.

For the molecule `CN(Cc1ccccc1)Cc1ccc([N+](=O)[O-])cc1I`, the growth was 87.7% in the test on BT-549 breast; 102% with MDA-MB-435 melanoma; 89% in the test with SW-620 colon; 91.6% in the test on MCF7 breast; 84% in the test with HCT-116 colon; 106% in the test with HCC-2998 colon. In the test with KM12 colon, the growth was 93.2%.

As to `CCCC#CCN(CC)CC`, the growth is 120% in the test on BT-549 breast; 95% in the test with MDA-MB-435 melanoma; 107% with SW-620 colon; 102% with MCF7 breast; 109% in the test on HCT-116 colon; 120% in the test on HCC-2998 colon. Besides, the growth in the test on KM12 colon is 111%.

In the case of `Cc1nc2ccccc2c(N)c1-c1cc(C)c2c(C)nc3ccccc3c2n1`, the growth in the test with BT-549 breast was 58.2%; in the test with MDA-MB-435 melanoma, 69.4%; with SW-620 colon it was -65.7% (active); in the test on MCF7 breast, 31.2%; in the test with HCT-116 colon it was -82.1% (active); with HCC-2998 colon it was -35% (active). Further, the growth with KM12 colon is -83.2% (active).

In the case of `Cc1cc(N(CCCNc2ccnc3cc(Cl)ccc23)Cc2ccc3c(c2)OCO3)nc(N2CCOCC2)n1`, the growth is 12.3% in the test on BT-549 breast; -13.6% (active) with MDA-MB-435 melanoma; 11.7% in the test on SW-620 colon; 31.9% in the test with MCF7 breast; 3.52% (active) in the test with HCT-116 colon; 25.7% in the test with HCC-2998 colon. In addition, in the test on KM12 colon, the growth is 40.6%.

With `O=C(O)c1ccc(P(=O)(O)O)c([N+](=O)[O-])c1`, the growth in the test with BT-549 breast was 102%; in the test with MDA-MB-435 melanoma, 96%; in the test with SW-620 colon, 98.2%; with MCF7 breast, 99.3%; in the test with HCT-116 colon, 113%; in the test on HCC-2998 colon, 111%. The growth in the test with KM12 colon was 105%.

In the case of `O=C(Nc1cccc(-n2cc(-c3ccncc3)c(-c3ccc(O)c(Cl)c3)n2)c1)Nc1cccc(C(F)(F)F)c1`, the growth is 13.3% in the test on BT-549 breast; -35.3% (active) in the test with MDA-MB-435 melanoma; 13.2% with SW-620 colon; -6.1% (active) with MCF7 breast; 5.24% (active) in the test with HCT-116 colon; 20.4% in the test with HCC-2998 colon. The growth in the test with KM12 colon is -14.7% (active).

`CC1(C)N=C(N)N=C(N)N1c1ccc(CCc2ccccc2)c(Cl)c1`: the growth was 35.6% in the test on BT-549 breast; 16.2% in the test with MDA-MB-435 melanoma; 17.6% in the test with SW-620 colon; 13.4% with MCF7 breast; 10.2% in the test on HCT-116 colon; 15.3% in the test on HCC-2998 colon. Also, the growth with KM12 colon is 13.5%.

Consider `O=C(Nc1cccc(Br)c1)c1cc(=O)[nH]c2ccccc12`, for which the growth with BT-549 breast is 82.1%; in the test with MDA-MB-435 melanoma, 101%; in the test with SW-620 colon, 102%; with MCF7 breast, 84%; with HCT-116 colon, 109%; in the test with HCC-2998 colon it was 104%. Further, the growth with KM12 colon is 101%.

Consider `COc1ccc([N+](=O)[O-])c(C(=O)O)c1`, for which the growth is 102% in the test with BT-549 breast; 97.9% with MDA-MB-435 melanoma; 101% in the test with SW-620 colon; 93.8% in the test with MCF7 breast; 103% in the test on HCT-116 colon; 106% in the test with HCC-2998 colon. The growth in the test on KM12 colon is 100%.

Regarding `O=C1/C(=C/c2ccc([N+](=O)[O-])o2)Oc2ccccc21`, the growth with BT-549 breast was -51.3% (active); in the test on MDA-MB-435 melanoma it was -70.9% (active); in the test with SW-620 colon, -77.6% (active); in the test on MCF7 breast, 7.13% (active); with HCT-116 colon, -56% (active); in the test on HCC-2998 colon, -1.7% (active). Moreover, the growth in the test with KM12 colon was 48.3%.

With `CC(C)(C#N)Nc1ccccc1`, the growth is 108% with BT-549 breast; 96.1% with MDA-MB-435 melanoma; 112% in the test on SW-620 colon; 93.4% in the test on MCF7 breast; 101% in the test with HCT-116 colon; 119% with HCC-2998 colon. Moreover, in the test with KM12 colon, the growth is 115%.

As to `FC(F)(F)c1ccc2nc(-c3nc(-c4ccccc4)n4ccccc34)[nH]c2c1`, the growth is 85.9% in the test with BT-549 breast; 87.5% in the test with MDA-MB-435 melanoma; 72% with SW-620 colon; 38.3% with MCF7 breast; 8.85% (active) with HCT-116 colon; 82.6% with HCC-2998 colon. For the same molecule, in the test with KM12 colon, the growth is 52.4%.

Values taken from PubChem BioAssay (NCI).
